# Source: the supplement of paper PMC6897291
# Counter-ions that a name gives are not always drawn.
# Experiments:
# RIVA [1] = test: growth inhibition by drug plus 177Lu-lilotomab satetraxetan (1 - RLU/untreated control) (fraction); higher = stronger inhibition; settings: 177Lu-lilotomab satetraxetan 0.5 ug/ml
# Method in brief: (§1)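 RIVA or U-2932 cells were left untreated or pretreated for 18 h with a radiolabelled anti-CD37 antibody conjugate (~600 MBq/mg) at 0.5 µg/ml for RIVA or 1 µg/ml for U-2932. The cells were then washed and seeded at 3,000 cells/well on plates pre-printed with the Selleck Cambridge Cancer Compound library, dosed at 10/100 nM for RIVA and 10/1,000 nM for U-2932. From day 3, RealTime-Glo luminescence was read daily after 1 h at 37°C. Growth inhibition was taken as one minus RLU over the mean of the untreated no-drug wells, of which there were 48 per plate.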
# U-2932 [2] = test: growth inhibition by drug alone (1 - RLU/untreated control) (fraction); higher = stronger inhibition; settings: 177Lu-lilotomab satetraxetan 0 ug/ml
# Method in brief: as §1
# RIVA [3] = test: as above; settings: 177Lu-lilotomab satetraxetan 0 ug/ml
# Method in brief: as §1
# U-2932 [4] = test: growth inhibition by drug plus 177Lu-lilotomab satetraxetan (1 - RLU/untreated control) (fraction); higher = stronger inhibition; settings: 177Lu-lilotomab satetraxetan 1 ug/ml
# Method in brief: as §1
SMILES,"growth inhibition by drug plus 177Lu-lilotomab satetraxetan (RIVA [1]; 100 nM, time (day): 5)","growth inhibition by drug plus 177Lu-lilotomab satetraxetan (RIVA [1]; 100 nM, time (day): 6)","growth inhibition by drug alone (U-2932 [2]; 10 nM, time (day): 3)","growth inhibition by drug alone (U-2932 [2]; 10 nM, time (day): 4)","growth inhibition by drug alone (U-2932 [2]; 10 nM, time (day): 5)","growth inhibition by drug alone (U-2932 [2]; 10 nM, time (day): 6)","growth inhibition by drug alone (U-2932 [2]; 1000 nM, time (day): 3)","growth inhibition by drug alone (U-2932 [2]; 1000 nM, time (day): 4)","growth inhibition by drug alone (U-2932 [2]; 1000 nM, time (day): 5)","growth inhibition by drug alone (U-2932 [2]; 1000 nM, time (day): 6)","growth inhibition by drug alone (RIVA [3]; 10 nM, time (day): 3)","growth inhibition by drug alone (RIVA [3]; 10 nM, time (day): 4)","growth inhibition by drug alone (RIVA [3]; 10 nM, time (day): 5)","growth inhibition by drug alone (RIVA [3]; 10 nM, time (day): 6)","growth inhibition by drug alone (RIVA [3]; 100 nM, time (day): 3)","growth inhibition by drug alone (RIVA [3]; 100 nM, time (day): 4)","growth inhibition by drug alone (RIVA [3]; 100 nM, time (day): 5)","growth inhibition by drug alone (RIVA [3]; 100 nM, time (day): 6)","growth inhibition by drug plus 177Lu-lilotomab satetraxetan (U-2932 [4]; 10 nM, time (day): 3)","growth inhibition by drug plus 177Lu-lilotomab satetraxetan (U-2932 [4]; 10 nM, time (day): 4)","growth inhibition by drug plus 177Lu-lilotomab satetraxetan (U-2932 [4]; 10 nM, time (day): 5)","growth inhibition by drug plus 177Lu-lilotomab satetraxetan (U-2932 [4]; 10 nM, time (day): 6)","growth inhibition by drug plus 177Lu-lilotomab satetraxetan (U-2932 [4]; 1000 nM, time (day): 3)","growth inhibition by drug plus 177Lu-lilotomab satetraxetan (U-2932 [4]; 1000 nM, time (day): 4)","growth inhibition by drug plus 177Lu-lilotomab satetraxetan (U-2932 [4]; 1000 nM, time (day): 5)","growth inhibition by drug plus 177Lu-lilotomab satetraxetan (U-2932 [4]; 1000 nM, time (day): 6)","growth inhibition by drug plus 177Lu-lilotomab satetraxetan (RIVA [1]; 10 nM, time (day): 3)","growth inhibition by drug plus 177Lu-lilotomab satetraxetan (RIVA [1]; 10 nM, time (day): 4)","growth inhibition by drug plus 177Lu-lilotomab satetraxetan (RIVA [1]; 10 nM, time (day): 5)","growth inhibition by drug plus 177Lu-lilotomab satetraxetan (RIVA [1]; 10 nM, time (day): 6)","growth inhibition by drug plus 177Lu-lilotomab satetraxetan (RIVA [1]; 100 nM, time (day): 3)","growth inhibition by drug plus 177Lu-lilotomab satetraxetan (RIVA [1]; 100 nM, time (day): 4)"
CNCc1ccc(-c2[nH]c3cc(F)cc4c3c2CCNC4=O)cc1,0.574,0.57,–,–,–,–,–,–,–,–,–,–,–,–,–,–,–,–,–,–,–,–,–,–,–,–,–,–,–,–,–,–
CC1(COc2ccc3c(c2)ncn3-c2ccc3cccc(N4CCC(N)CC4)c3n2)COC1,0.466,0.463,0.0766,0.0633,0.00938,-0.0623,0.0371,0.0705,-0.00181,0.0785,0.0318,-0.0103,-0.0736,-0.123,-0.25,-0.202,-0.209,-0.254,0.0763,0.118,0.168,0.194,0.257,0.342,0.386,0.516,0.618,0.628,0.633,0.631,0.449,0.485
Nc1ccccc1NC(=O)c1ccc(CNc2nccc(-c3cccnc3)n2)cc1 [Mocetinostat (MGCD0103)],0.705,0.7,0.00982,0.0102,0.0298,0.152,0.868,0.878,0.889,0.91,-0.0534,-0.0971,-0.0989,-0.142,0.358,0.254,0.208,0.152,-0.0242,-0.00346,0.0145,0.11,0.876,0.893,0.907,0.934,0.466,0.553,0.579,0.576,0.681,0.692
COc1cc(Nc2ncc(F)c(Nc3ccc4c(n3)NC(=O)C(C)(C)O4)n2)cc(OC)c1OC [R406(free base)],0.581,0.575,0.0274,-0.00454,-0.0695,-0.162,0.0655,0.0291,-0.0439,0.00754,0.0167,-0.0293,-0.017,-0.0464,-0.368,-0.333,-0.353,-0.462,-0.0151,0.0369,0.0816,0.0813,0.069,0.0868,0.096,0.227,0.577,0.592,0.602,0.605,0.471,0.564
COc1cc([C@@H]2c3cc4c(cc3[C@@H](O[C@@H]3O[C@@H]5CO[C@@H](C)O[C@H]5[C@H](O)[C@H]3O)[C@H]3COC(=O)[C@H]23)OCO4)cc(OC)c1O [Etoposide (VP-16)],0.816,0.845,-0.0657,-0.0505,-0.0531,-0.0136,0.738,0.843,0.913,0.949,-0.26,-0.276,-0.302,-0.423,-0.0322,0.0869,0.148,0.202,-0.108,-0.0574,-0.0473,0.0279,0.823,0.901,0.945,0.969,0.345,0.51,0.549,0.556,0.681,0.776
O=C(O)C(=O)O.[NH-]C1CCCCC1[NH-].[Pt+2] (configuration not stated) [Oxaliplatin (Eloxatin)],0.534,0.531,0.138,0.113,-0.0491,-0.0738,0.613,0.565,0.489,0.46,0.335,0.288,0.293,0.22,-0.171,-0.0865,-0.121,-0.155,0.123,0.163,0.223,0.284,0.675,0.638,0.604,0.608,0.6,0.598,0.621,0.626,0.453,0.516
CCCCCOC(=O)Nc1nc(=O)n([C@@H]2O[C@H](C)[C@@H](O)[C@H]2O)cc1F [Capecitabine (Xeloda)],0.465,0.483,-0.0672,-0.0894,-0.0926,-0.0992,-0.0819,-0.0438,-0.0714,0.0681,-0.345,-0.321,-0.354,-0.36,-0.381,-0.792,-0.367,-0.436,-0.101,-0.0507,0.0153,0.0328,-0.139,-0.0798,-0.0339,0.114,0.468,0.533,0.549,0.549,0.378,0.466
C[C@H](NC(=O)Cc1cc(F)cc(F)c1)C(=O)N[C@@H]1C(=O)N(C)c2ccccc2-c2ccccc21,0.412,0.389,-0.0485,-0.0319,-0.0413,0.0451,-0.0641,-0.0187,-0.0724,-0.157,-0.258,-0.261,-0.314,-0.599,-0.307,-0.355,-0.331,-0.429,-0.062,-0.041,-0.0625,-0.0177,-0.026,0.0466,0.00781,-0.0375,0.291,0.422,0.458,0.48,0.298,0.4
CCCCCCCc1ccc(CCc2cccc(O)c2C(=O)O)cc1,0.62,0.624,-0.00199,-0.0102,-0.0455,-0.106,0.0439,0.0243,-0.0103,0.0409,-0.000498,-0.0468,-0.0726,-0.153,-0.176,-0.164,-0.186,-0.241,-0.0136,0.0406,0.0811,0.11,0.0189,0.0723,0.084,0.179,0.588,0.59,0.619,0.624,0.545,0.607
COc1cc(OC2CCN(C)CC2)ccc1Nc1ncc2c(n1)n(C1CCCC1)c(=O)n2C,0.453,0.479,-0.0462,-0.0489,-0.0615,-0.034,-0.165,-0.184,-0.206,-0.247,-0.233,-0.291,-0.358,-0.453,-0.524,-0.553,-0.545,-0.66,-0.087,-0.0366,0.0152,0.102,-0.121,-0.0709,-0.0115,0.128,0.539,0.578,0.601,0.587,0.355,0.432
Cc1[nH]c(/C=C2\C(=O)Nc3ccc(S(=O)(=O)N(C)c4cccc(Cl)c4)cc32)c(C)c1C(=O)N1CCN(C)CC1,0.528,0.523,-0.0104,0.00253,-0.0727,-0.198,-0.0486,-0.0391,-0.0232,0.0376,-0.187,-0.174,-0.209,-0.352,-0.317,-0.305,-0.286,-0.342,-0.0184,0.0537,0.0856,0.0845,-0.011,0.0937,0.135,0.249,0.489,0.536,0.543,0.552,0.412,0.518
N#CC1(c2ccc(NC(=O)c3cccnc3NCc3ccncc3)cc2)CCCC1 [Apatinib (YN968D1)],0.555,0.524,0.0813,0.0775,0.0186,-0.0775,-0.000689,0.0222,-0.108,-0.279,-0.0437,0.0236,-0.0386,-0.253,-0.0842,-0.0337,-0.084,-0.223,0.0626,0.101,0.109,0.137,-0.0473,0.0612,0.0296,0.0686,0.491,0.579,0.593,0.615,0.497,0.559
COc1cc2nc(N3CCCN(C)CC3)nc(NC3CCN(Cc4ccccc4)CC3)c2cc1OC,0.569,0.565,0.128,0.0539,-0.00458,-0.0956,0.00727,0.0766,0.0688,0.0239,0.0768,0.122,0.055,-0.0793,0.209,0.192,0.165,0.117,0.0951,0.135,0.169,0.207,0.133,0.247,0.267,0.319,0.498,0.588,0.618,0.631,0.469,0.552
COc1cccc2c1C(=O)c1c(O)c3c(c(O)c1C2=O)C[C@@](O)(C(C)=O)C[C@@H]3O[C@H]1C[C@H](N)[C@H](O)[C@H](C)O1 [Daunorubicin HCl (Daunomycin HCl)],0.94,0.96,0.144,0.147,0.0841,0.0306,0.971,0.975,0.98,0.983,0.109,0.134,0.15,0.0495,0.569,0.743,0.857,0.915,0.21,0.265,0.341,0.415,0.978,0.982,0.984,0.987,0.833,0.844,0.868,0.902,0.87,0.915
N#Cc1ccc(C(c2ccc(C#N)cc2)n2cncn2)cc1 [Letrozole],0.409,0.401,-0.0916,-0.0615,-0.0521,0.00419,-0.0775,-0.0542,-0.0553,-0.0728,-0.194,-0.245,-0.249,-0.307,-0.0878,-0.169,-0.207,-0.242,-0.121,-0.0795,-0.0651,0.00121,-0.131,-0.067,-0.0375,0.0441,0.418,0.498,0.524,0.535,0.319,0.397
CO[C@H]1/C=C\C=C(/C)C(=O)NC2=CC(=O)C(NCCN(C)C)=C(C[C@@H](C)C[C@H](OC)[C@H](O)[C@@H](C)/C=C(\C)[C@@H]1OC(N)=O)C2=O [17-DMAG HCl (Alvespimycin)],0.982,0.987,0.163,0.099,-0.033,-0.0727,0.944,0.979,0.985,0.986,0.132,0.103,0.0633,-0.0974,0.922,0.953,0.961,0.96,0.0703,0.119,0.177,0.21,0.956,0.982,0.988,0.99,0.602,0.624,0.637,0.653,0.96,0.98
